For 19 compounds, outcome and AC50 results are on record in PubChem BioAssay (EPA / NIEHS).

The AC50 is the midpoint of the concentration-response curve, whichever way the signal moves.

The nature of assay [1]: ATG_GLI_CIS: Attagene CIS-FACTORIAL HepG2 Assay for human Zinc Finger Protein GLI1 (AID 2282945). To be noted: HepG2, Attagene cis-factorial reporter mRNA, GLI element; actives raise or lower the signal. In short, it runs like this: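 Bidirectional curve fits relative to DMSO, using reporter mRNA levels from RT-PCR plus capillary electrophoresis. Cells were HepG2 transiently carrying cis-regulated reporter constructs, harvested 24 h after dosing.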

For assay [2], the target named is Bile acid receptor (Homo sapiens) (UniProt Q96RI1). Kind of assay: ATG_IR1_CIS: Attagene CIS-FACTORIAL HepG2 Assay for human Nuclear Receptor Subfamily 1 Group H Member 4 (NR1H4), IR1 submotif (AID 2282946). The following applies: IR1 reporter transcription, actives raise or lower the signal. Summed up: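 HepG2 cells transiently transfected with multiplexed cis-element reporter units read endogenous transcription factor activity. After 24 h compound exposure, reporter mRNA was quantified by RT-PCR, fluorescent labelling, HpaI digestion and capillary electrophoresis; bidirectional fitting versus DMSO baseline.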

The nature of assay [3]: ATG_GRE_CIS: Attagene CIS-FACTORIAL HepG2 Assay for human Glucocorticoid Response Elements (GRE) (AID 2282947). The following applies: HepG2 GRE cis-reporter, Attagene multiplex mRNA; actives raise or lower the signal. In short, it runs like this:
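Multiplexed cis-reporter mRNA induction, HepG2, 24 h post-dose. RT-PCR, FAM-labelled, HpaI-digested amplicons by CE. Bidirectional fit vs DMSO.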

Assay [4] can be described thus: ATG_ISRE_CIS: Attagene CIS-FACTORIAL HepG2 Assay for human Interferon Regulatory Factor 1 (IRF1) binding to an Interferon-Stimulated Response Element (ISRE) (AID 2282948). The following applies: HepG2 ISRE cis-reporter (Attagene), mRNA transcription readout; actives raise or lower the signal. In short, it runs like this: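 Signal reflects induction or loss of ISRE-linked reporter mRNA in transiently transfected HepG2 cells after a 24 h treatment, detected by fluorescent RT-PCR fragments on capillary electrophoresis and normalised to DMSO.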

Assay [5] in a line: ATG_M_06_CIS: Attagene CIS-FACTORIAL HepG2 Assay for M06 Transcription Factor (Internal Marker) (AID 2282950). To be noted: HepG2 Attagene CIS-FACTORIAL M06 internal marker reporter; actives raise or lower the signal. In short, it runs like this:
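Measured 24 h post-dosing in transiently transfected HepG2 cells, this internal-marker endpoint reports reporter mRNA via RT-PCR with fluorescent primer extension and capillary electrophoresis. DMSO served as negative control and baseline for bidirectional fitting.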

The target of assay [6] is Hypoxia-inducible factor 1-alpha (Homo sapiens) (UniProt Q16665). Description: ATG_HIF1a_CIS: Attagene CIS-FACTORIAL HepG2 Assay for human Hypoxia Inducible Factor 1 (HIF1A) (AID 2282951). To be noted: HepG2 Attagene cis-factorial HIF1a reporter transcription; actives raise or lower the signal. Summed up: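 Activity is fitted in both directions relative to DMSO. Reporter transcripts are read by RT-PCR, fluorescent primer extension and capillary electrophoresis after 24 h chemical treatment. The cells are HepG2 carrying transiently transfected cis-element-driven reporter units responding to endogenous factors.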

Assay [7] concerns the target Hepatocyte nuclear factor 6 (Homo sapiens) (UniProt Q9UBC0). Kind of assay: ATG_HNF6_CIS: Attagene CIS-FACTORIAL HepG2 Assay for human Hepatocyte Nuclear Factor 6 (HNF6) (AID 2282952). The following applies: HepG2 Attagene cis-factorial HNF6 reporter transcription; actives raise or lower the signal. Summed up: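 Endogenous factor activity read in transiently transfected HepG2 via promoter-regulated reporter transcripts. RNA harvested 24 h post-dosing, reverse-transcribed, PCR-amplified, FAM-labelled, HpaI-digested and resolved by capillary electrophoresis; fitted in both directions against DMSO.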

A short description of assay [8]: ATG_MRE_CIS: Attagene CIS-FACTORIAL HepG2 Assay for human Metal Responsive Element (MRE) (AID 2282954). The following applies: HepG2 MRE cis-reporter transcription, Attagene multiplex; actives raise or lower the signal. In short, it runs like this:
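Multiplexed cis-reporter assay in human HepG2 liver cells, 24 h incubation with test chemical. Reporter transcripts measured by RT-PCR and capillary electrophoresis; values from bidirectional curve fitting versus DMSO.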

Assay [9] in a line: ATG_M_32_CIS: Attagene CIS-FACTORIAL HepG2 Assay for M32 Transcription Factor (Internal Marker) (AID 2282949).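 Note: background control marker of the multiplexed CIS panel rather than a real target.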 To be noted: HepG2 Attagene cis-factorial M32 reporter, mRNA; actives raise or lower the signal. In short, it runs like this: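 Using DMSO as baseline, bidirectional curve fits were applied to reporter mRNA signals. These came from transiently transfected HepG2 cells exposed for 24 h, with RNA analysed by RT-PCR, FAM primer extension, HpaI digestion and CE.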

Assay [10] has as its target Heat shock factor protein 1 (Homo sapiens) (UniProt Q00613). Description: ATG_HSE_CIS: Attagene CIS-FACTORIAL HepG2 Assay for human Heat Shock Transcription Factor 1 (HSE) (AID 2282953). The following applies: HepG2 HSE cis-reporter, Attagene RNA transcription; actives raise or lower the signal. Summed up: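 Reporter mRNA induction in HepG2 is measured 24 h after dosing, using transiently transfected multiplexed cis-regulated reporter units. Signal comes from capillary electrophoresis of labelled RT-PCR products, with DMSO as negative control.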

Each structure is given as a SMILES string. Values joined by “and” are separate entries in the source; they are usually repeats but may differ in a detail not shown here. Identical values can stand only once. Some compounds were tested as several samples or in several runs, with calls that do not always agree. Active and inactive are the calls of the source. Rule for the calls: active = hit-call score of the fitted dose curve at least 0.9, where 1 is the maximum; inactive = score below 0.9.

Bile acid receptor (Homo sapiens), sequence (Q96RI1 whole entry, looked up): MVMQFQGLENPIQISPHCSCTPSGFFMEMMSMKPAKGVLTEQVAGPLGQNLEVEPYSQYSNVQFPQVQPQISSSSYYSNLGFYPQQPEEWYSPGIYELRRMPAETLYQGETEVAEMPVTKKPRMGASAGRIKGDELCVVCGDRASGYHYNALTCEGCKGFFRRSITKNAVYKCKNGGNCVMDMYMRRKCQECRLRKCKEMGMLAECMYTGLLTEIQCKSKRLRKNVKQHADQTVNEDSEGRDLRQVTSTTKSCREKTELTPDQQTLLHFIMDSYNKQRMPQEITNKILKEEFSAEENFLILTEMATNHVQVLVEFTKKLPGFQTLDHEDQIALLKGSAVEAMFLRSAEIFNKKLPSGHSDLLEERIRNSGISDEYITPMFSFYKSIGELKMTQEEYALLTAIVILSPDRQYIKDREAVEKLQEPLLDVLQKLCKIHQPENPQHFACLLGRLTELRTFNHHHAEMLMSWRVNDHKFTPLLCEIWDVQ
Hepatocyte nuclear factor 6 (Homo sapiens), sequence (Q9UBC0 whole entry, looked up): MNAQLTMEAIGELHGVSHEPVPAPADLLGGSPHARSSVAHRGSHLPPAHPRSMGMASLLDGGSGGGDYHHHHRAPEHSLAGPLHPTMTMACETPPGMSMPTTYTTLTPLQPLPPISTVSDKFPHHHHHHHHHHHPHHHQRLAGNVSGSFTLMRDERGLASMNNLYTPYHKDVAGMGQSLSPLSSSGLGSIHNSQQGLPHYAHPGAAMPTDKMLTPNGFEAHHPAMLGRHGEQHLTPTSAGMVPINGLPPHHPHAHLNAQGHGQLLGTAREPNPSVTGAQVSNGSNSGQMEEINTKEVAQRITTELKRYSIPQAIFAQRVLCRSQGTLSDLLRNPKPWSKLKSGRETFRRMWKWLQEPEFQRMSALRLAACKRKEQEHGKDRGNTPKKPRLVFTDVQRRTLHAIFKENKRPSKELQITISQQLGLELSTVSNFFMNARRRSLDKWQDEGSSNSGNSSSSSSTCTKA
Heat shock factor protein 1 (Homo sapiens), sequence (Q00613 whole entry, looked up): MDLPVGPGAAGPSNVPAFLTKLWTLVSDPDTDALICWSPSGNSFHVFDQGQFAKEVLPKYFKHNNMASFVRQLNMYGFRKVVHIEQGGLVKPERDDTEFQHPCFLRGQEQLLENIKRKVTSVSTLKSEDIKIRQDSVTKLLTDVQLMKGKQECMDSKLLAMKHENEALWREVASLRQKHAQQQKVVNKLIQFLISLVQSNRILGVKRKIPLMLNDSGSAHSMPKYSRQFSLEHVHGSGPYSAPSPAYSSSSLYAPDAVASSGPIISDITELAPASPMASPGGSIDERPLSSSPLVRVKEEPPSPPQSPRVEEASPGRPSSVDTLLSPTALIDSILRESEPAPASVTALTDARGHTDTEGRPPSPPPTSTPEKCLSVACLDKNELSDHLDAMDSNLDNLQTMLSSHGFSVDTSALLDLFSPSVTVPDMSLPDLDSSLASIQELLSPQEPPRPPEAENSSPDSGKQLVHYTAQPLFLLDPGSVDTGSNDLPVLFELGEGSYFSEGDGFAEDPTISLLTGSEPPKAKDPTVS
Hypoxia-inducible factor 1-alpha (Homo sapiens), sequence (Q16665 whole entry, looked up): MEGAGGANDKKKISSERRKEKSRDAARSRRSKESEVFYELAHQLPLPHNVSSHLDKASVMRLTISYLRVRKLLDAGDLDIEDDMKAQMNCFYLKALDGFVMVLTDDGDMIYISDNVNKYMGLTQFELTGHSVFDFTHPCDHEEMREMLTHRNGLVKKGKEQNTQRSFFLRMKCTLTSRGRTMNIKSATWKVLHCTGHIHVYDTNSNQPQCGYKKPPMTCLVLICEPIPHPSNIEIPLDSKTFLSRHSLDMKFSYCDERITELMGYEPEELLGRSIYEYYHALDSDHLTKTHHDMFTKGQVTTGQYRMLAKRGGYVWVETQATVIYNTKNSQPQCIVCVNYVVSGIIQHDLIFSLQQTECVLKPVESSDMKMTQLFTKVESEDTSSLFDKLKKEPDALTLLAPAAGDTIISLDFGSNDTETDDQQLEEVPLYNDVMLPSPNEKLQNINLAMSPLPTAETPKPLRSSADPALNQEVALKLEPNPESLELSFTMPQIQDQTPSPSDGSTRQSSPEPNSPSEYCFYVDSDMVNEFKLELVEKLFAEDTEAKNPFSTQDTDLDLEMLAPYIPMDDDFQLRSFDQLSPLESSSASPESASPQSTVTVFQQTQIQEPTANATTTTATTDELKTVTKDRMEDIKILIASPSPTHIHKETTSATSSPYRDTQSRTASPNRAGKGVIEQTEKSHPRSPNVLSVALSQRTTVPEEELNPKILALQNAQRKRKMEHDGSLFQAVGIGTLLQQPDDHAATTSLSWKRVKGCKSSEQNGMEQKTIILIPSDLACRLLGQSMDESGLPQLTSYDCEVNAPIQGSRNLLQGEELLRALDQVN

Consider `CNC(=O)ON=CC(C)(C)SC`, for which the call in assay [1], in [2], in assay [3], in [4], in assay [5] and in assay [6] was inactive. Also, the call in assay [7] and in assay [8] was inactive. Besides, the AC50 in [4] is 167 µM (active).

As for `Cc1ccc(-c2c(Cl)nc(C#N)n2S(=O)(=O)N(C)C)cc1`, the compound was called inactive in assay [1], in assay [2], in [3], in [4], in assay [9] and in assay [5]. For the same compound, the outcome in [6], in [7], in assay [10] and in assay [8] was inactive.

Take `CCCN(CCC)c1c([N+](=O)[O-])cc(S(N)(=O)=O)cc1[N+](=O)[O-]`: the call in assay [1], in [2], in assay [3], in assay [4], in assay [5] and in assay [6] was inactive. The result in [7], in assay [10] and in assay [8] was inactive.

In the case of `CCOP(=S)(OCC)SCn1c(=O)oc2cc(Cl)ccc21`, the outcome in assay [1], in assay [2], in assay [3], in assay [4], in assay [9] and in [5] was inactive. The result in [7] was inactive. Also, the AC50 in [6] was 28.8 µM (active); in assay [10] it was 78.7 µM (active); in assay [8], 66.2 µM (active).

Take `N#Cc1nn(-c2c(Cl)cc(C(F)(F)F)cc2Cl)c(N)c1S(=O)C(F)(F)F` (configuration not stated): the compound was called inactive in assay [1], in assay [2], in [3], in assay [4], in [5] and in assay [6]. Further, the compound was called inactive in [7] and in assay [8]. Also, the results for the concentration at half-maximal activity (AC50) in assay [3], in assay [7] and in assay [8] were 29 µM (active), 44.7 µM (active) and 38.8 µM (active), respectively.

Consider `C=CCC1=C(C)C(OC(=O)C2C(C=C(C)C)C2(C)C)CC1=O` (configuration not stated), for which the AC50 is 67.2 µM (active) [middle of 5 runs] in [1]; 54.7 µM (active) in assay [2]; 35 µM (active) [middle of 4 runs] in [6]; 74.8 µM (active) [middle of 6 runs] in assay [10]; 43.8 µM (active) [middle of 6 runs] in assay [8]. The compound was classed as inactive in assay [1], in assay [2], in assay [3], in [4], in assay [5] and in assay [6]. In addition, the call in assay [7] was inactive.

As for `CCCCNC(=O)OCC#CI`, the AC50 in assay [1] was 51.8 µM (active); in assay [2] it was 160 µM (active); in [4] it was 33 µM (active); in assay [10], 25.6 µM (active); in assay [8], 35.9 µM (active). The compound was classed as inactive in assay [1], in assay [2], in assay [3], in assay [4], in assay [5] and in assay [6]. The result in assay [7], in [10] and in [8] was inactive.

For `C#CCOS(=O)OC1CCCCC1Oc1ccc(C(C)(C)C)cc1` (configuration not stated), the result in assay [1], in [2], in assay [3], in assay [4], in assay [9] and in assay [5] was inactive. Further, the compound was classed as inactive in assay [7] and in assay [10]. For the same compound, the AC50 in assay [6] and in assay [8] was 2.4 µM (active) in each case.

Regarding `CS/C(C)=N/OC(=O)N(C)SN(C)C(=O)O/N=C(\C)SC`, the result in assay [1], in assay [2], in assay [3], in [4], in [5] and in assay [6] was inactive. Further, the compound was called inactive in assay [7], in assay [10] and in [8].

Take `O=C(O)COc1nc(Cl)c(Cl)cc1Cl`: the outcome in assay [1], in [2], in assay [3], in assay [4], in assay [5] and in [6] was inactive. In addition, the compound was called inactive in [7], in [10] and in assay [8].

Turning to `CCCCC(CC)COC(=O)c1ccccc1C(=O)OCC(CC)CCCC` (configuration not stated), the compound was called inactive in [1], in assay [2], in assay [3], in [4], in assay [9] and in assay [5]. For the same compound, the outcome in [6], in [7] and in assay [8] was inactive.

`COc1ccc(C(c2ccc(OC)cc2)C(Cl)(Cl)Cl)cc1`: the result in [1], in assay [2], in assay [3], in [4], in [5] and in assay [6] was inactive. Further, the compound was called inactive in assay [7], in assay [10] and in assay [8]. Also, the AC50 in assay [2] is 21.6 µM (active); in assay [6], 3.88 µM (active); in assay [8], 65.1 µM (active) and 15.6 µM (active) and 11.9 µM (active).

Take `CC1COC(Cn2cncn2)(c2ccc(Oc3ccc(Cl)cc3)cc2Cl)O1` (configuration not stated): the result in assay [1], in [2], in [3], in assay [4], in assay [5] and in [6] was inactive. Further, the outcome in assay [7] and in assay [10] was inactive. Also, in assay [8], the AC50 is 3.17 µM (active).

Consider `COC(=O)C(C)Oc1ccc(Oc2ccc(Cl)cc2Cl)cc1` (configuration not stated), for which the outcome in [1], in [2], in [3], in [4], in assay [5] and in assay [6] was inactive. Besides, the result in [7], in [10] and in assay [8] was inactive. Further, in [2], the concentration at half-maximal activity (AC50) is 76.5 µM (active).

Regarding `CCc1nn(C)c(C(=O)NCc2ccc(C(C)(C)C)cc2)c1Cl`, the outcome in [1], in assay [2], in [3], in assay [4], in [9] and in assay [5] was inactive. For the same compound, the result in assay [6], in assay [7] and in assay [10] was inactive. Also, in assay [8], the AC50 is 2.3 µM (active).

For the compound `N#Cc1cc(Br)c(O)c(Br)c1`, the result in [1], in [2], in assay [3], in assay [4], in assay [9] and in assay [5] was inactive. Also, the compound was classed as inactive in assay [6], in assay [7] and in assay [10]. Moreover, in [8], the half-maximal activity concentration (AC50) is 39.9 µM (active).

For the compound `COP(=S)(OC)Oc1nc(Cl)c(Cl)cc1Cl`, the AC50 in assay [1] is 64.9 µM (active). Further, the compound was called inactive in assay [2], in assay [3], in assay [4], in assay [5], in [6] and in [7]. Besides, the call in assay [10] and in assay [8] was inactive.

For `COC(=O)c1ccccc1C(=O)OC`, the compound was called inactive in assay [1], in assay [2], in assay [3], in assay [4], in assay [9] and in assay [5]. Besides, the compound was called inactive in [6], in assay [7], in assay [10] and in assay [8].

With `COc1nc(C)nc(NC(=O)NS(=O)(=O)c2ccccc2CCC(F)(F)F)n1`, the outcome in [1], in [2], in [3], in assay [4], in [9] and in assay [5] was inactive. Moreover, the call in assay [6], in assay [7], in assay [10] and in assay [8] was inactive.
